The results in this text go back to ChEMBL document CHEMBL4513216, “Probing the Open Global Health Chemical Diversity Library for Multistage-Active Starting Points for Next-Generation Antimalarials” (ACS Infect Dis, 2020).

Structures are written as SMILES. Among all 69,000 compounds or so, about 8,600 (12%) showed an effect of 50% or more. Shown is part of a subset that was picked to be rich in strong results.

The subject of this test is Plasmodium berghei. Nature of the test: Screen against P. berghei liver stage (PbLuc), transformed with Luciferase, at 10uM. The conditions noted are these: tested at 10 uM. The format is functional, HepG2.
In the case of `O=C1CCNc2cc3c(cc2CN1CC1CC1)OCO3`, the INHIBITION is listed as 13.1%.

On to `COCC[C@]1(O)CCN(C(=O)CCn2c(C)cccc2=O)C[C@H]1C`, for which the INHIBITION is 1.94%.

For `CC(C)N(C)Cc1cc(=O)n2c(n1)CN(S(=O)(=O)C1CC1)CCC2`, the INHIBITION turned out to be 25.6%.

As for `NC(=O)c1ccc(OCC(=O)N2CCCC(n3cccn3)C2)cc1` (stereo not drawn), the INHIBITION is on record as -25.9%.

`O=C(NC1CC1)N1CCc2ncnc(-c3ccncc3)c2CC1`: the INHIBITION is -17%.

In the case of `COCCN1CCC(CNC(=O)Nc2ccc(-c3ccccc3)cc2)C1` (stereo not drawn), the INHIBITION came out at 42.5%.

For `O[C@@H]1CN(CC2CC2)CC[C@H]1N1CCN(c2ccccc2F)CC1`, the INHIBITION is on record as 53.6%.

Consider `CC(=O)N1CCN(Cc2cccc3c2sc2ccccc23)CC(O)C1` (stereo not drawn), for which the INHIBITION is reported as 84.6%.

For the molecule `Cc1cc(-n2nc(C3CC3)nc2-c2csnn2)ccn1`, the INHIBITION was found to be 19.5%.

Regarding `CS(=O)(=O)N1CC[C@H]2C[C@@H](C(=O)N3CCOCC3)O[C@@H]2C1`, the INHIBITION amounted to 25.4%.

Turning to `Cc1ccc(C(=O)N(C)CCOc2ccccc2F)c(=O)[nH]1`, the INHIBITION is -10.3%.

As for `O=C(CCn1nc(C(=O)Nc2ccccc2)ccc1=O)Nc1nccs1`, the INHIBITION is reported as 13.1%.

Consider `O=C(CN(C1=NCCCCC1)c1ccc(Cl)cc1)c1ccccc1`, for which the INHIBITION was 59.8%.

With `CCCn1nc2c(cc1=O)CN(CCCS(N)(=O)=O)CC2`, the INHIBITION is 47.6%.

As for `c1cncc(CN2CC[C@@H]3O[C@H](COCCN4CCCC4)CC[C@@H]32)c1`, the INHIBITION is listed as -51%.

With `COCCN1CCN(c2nc(O)cc(Cc3ccccc3F)n2)CC1`, the INHIBITION amounted to 38.7%.

For `O=C(CSc1nc2c(cnn2CCO)c(=O)[nH]1)NC1CCCCC1`, the INHIBITION is recorded as 39.2%.

`CC1=Nc2c(c(=O)[nH]n2C2CCOCC2)C(c2cccc(Br)c2)S1` (stereo not drawn): the INHIBITION is recorded as 3.95%.

`CC(C)N(C)C(=O)C1CCC2(CCNCC2)O1` (stereo not drawn): the INHIBITION is on record as 27.7%.

On to `Cc1ccccc1N1CCN(C(=O)c2cscn2)C(C)C1` (stereo not drawn), for which the INHIBITION stood at 10.3%.

For `CC(c1ccc(F)cc1)n1ccnc1-c1cc2n(n1)CCCNC2` (stereo not drawn), the INHIBITION worked out at 58.3%.

On to `CCOCC1CN(Cc2csc(C)n2)Cc2nccn2C1` (stereo not drawn), for which the INHIBITION is on record as 1.9%.

`CCc1nnc2n1CCN(C=C1NN=C(c3occc3C)O1)C2`: the INHIBITION is given as 11.2%.

With `Cc1cc(CN2C[C@@H](N3CCN(C)CC3)[C@H]3OCCC[C@H]32)oc1C`, the INHIBITION is given as -30%.

As for `CC(C)(N)C(=O)N1CCC(c2nccnc2Oc2ccccc2F)CC1`, the INHIBITION came to 63.4%.

As for `CCn1cc(S(=O)(=O)N2CCN(S(=O)(=O)c3ccc(Br)s3)CC2)c(C)n1`, the INHIBITION is recorded as 24.2%.

Turning to `CC(C)(O)CN1CCN(C(=O)c2cnn(-c3ccccc3F)c2)CC1`, the INHIBITION amounted to 58.5%.

With `CCc1cccc(N2CCC(NC(=O)c3cc[nH]n3)CC2)c1`, the INHIBITION was found to be 77.3%.

Turning to `Cc1cc(C)c(S(N)(=O)=O)cc1C(=O)NCC1Cc2ccccc2O1` (stereo not drawn), the INHIBITION is on record as -9.82%.

`CCOCC(=O)N1CCC2(CC1)COCCN2CCOC`: the INHIBITION is 12.1%.

For `CCN(CC1COc2ccccc2O1)C(=O)NCCCn1cncn1` (stereo not drawn), the INHIBITION is on record as 10.17%.

For the molecule `CC(NC(=O)NCCc1nc(C(F)(F)F)cs1)C(=O)N(C)C` (stereo not drawn), the INHIBITION amounted to -15.5%.

With `O=C([C@H]1CCS(=O)(=O)[C@@H]2CN(CCc3ccccc3)C[C@H]12)N1CCCC1`, the INHIBITION was found to be 39.3%.

Regarding `c1cc2nc(C3CCNCC3)nn2cc1NC1CCC1`, the INHIBITION was 40.3%.

Turning to `O=C(c1cccn1Cc1cccs1)N1CCSCC1`, the INHIBITION is on record as 9.64%.

`COCCCN1CC2(CCCCN2C(=O)c2ccsc2)CC1=O` (stereo not drawn): the INHIBITION is given as 20.7%.

With `Cc1c(C(=O)NCCC2CN(C)CCO2)n(C)c2c(C)cccc12` (stereo not drawn), the INHIBITION is on record as 33.4%.

As for `O=C(c1ccncc1)N1CC[C@@H](O)[C@@H](O)[C@H](N2CCC(F)(F)CC2)C1`, the INHIBITION is 27.8%.

With `CC[C@@H](C)[C@H](NC(=O)Cn1ccc2c(Cl)cccc21)C(=O)O`, the INHIBITION turned out to be -19.7%.

On to `COc1cc(CN2CC(=O)N(c3ccc(C)cc3)CC2C)cc(OC)c1` (stereo not drawn), for which the INHIBITION is on record as 46.6%.

On to `COc1ccc(CN2C[C@@H]3OCCN(CC4CCCO4)[C@@H]3C2)cc1` (stereo partly drawn), for which the INHIBITION is reported as 27.9%.

For the molecule `COc1ccccc1-c1nnc2n1N=C(N)C(C#N)S2` (stereo not drawn), the INHIBITION is listed as 34.3%.

As to `Cc1nn(C)c(Cl)c1C1CCCN1C(=O)c1ccoc1C` (stereo not drawn), the INHIBITION came out at -29.1%.

Consider `CC(=O)N1CCC2(CCN(CC3CCCCC3)C2)CC1`, for which the INHIBITION worked out at 51.9%.

For `CCN(CC)C1CCN(C(=O)NCc2cccc(NC(C)=O)c2)C1` (stereo not drawn), the INHIBITION is given as -4.15%.

Turning to `CN1CCC2(CCN(CC3CCOCC3)CC2)C1=O`, the INHIBITION stood at 26.5%.

As to `Cn1nc(C(=O)NC2(c3ccc(Cl)cc3)CCCC2)ccc1=O`, the INHIBITION is 6.67%.

With `Cc1ccc(C(=O)N2Cc3ccccc3OC3(CCOCC3)C2)cn1`, the INHIBITION turned out to be 52%.

For the molecule `Fc1cccc(-c2noc3c2CN(Cc2cncn2C2CC2)CC3)c1`, the INHIBITION is on record as 33.3%.

Turning to `O=C1COc2cc(C(=O)NS(=O)(=O)c3ccccc3F)ccc2N1`, the INHIBITION was found to be 50.4%.

`CNC(=O)[C@@H]1C[C@@H](NC(=O)CCCc2cccs2)CN1C1CCOCC1`: the INHIBITION was 10.4%.

For `CC(C)CN1CCC2(C=C(C(=O)NC3CC3)c3ccccc32)CC1`, the INHIBITION was 27.2%.

In the case of `CC(C)c1cc(C(=O)N2CCN(c3ccc(F)c(Cl)c3)CC2)n(C)n1`, the INHIBITION is listed as 50.8%.
